Data taken from PubChem BioAssay (NCI).
Several values for one entry are separate records, joined by “and”; a condition that tells them apart may be missing. Identical values can stand only once. This is part of a sample that, as a whole, favours compounds with a hit. Of some 83,000 tested, about 20% had one in any assay.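 The endpoint reported here, percent growth, reads 100 for growth as untreated, 0 for no net growth and -100 for all cells dead.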 Values without a mark were called inactive. Activity calls are given as the source filed them. Rule for the calls: active = growth percent below 10; inactive = the rest.

Tests used:
Experiment in all cases: NCI-60 one-dose screen, 48 h (100 = growth as untreated, 0 = no growth, -100 = all killed)
Details in all cases: 10 µM unless noted
[1] = system: NCI-H23 lung
[2] = system: NCI-H226 lung
[3] = system: NCI-H322M lung
[4] = system: HOP-62 NSCLC
[5] = system: NCI-H460 lung
[6] = system: HOP-92 NSCLC
[7] = system: NCI-H522 lung
[8] = system: A549/ATCC NSCLC
[9] = system: 786-0 renal
[10] = system: COLO 205 colon

Row | SMILES | growth [1] | growth [2] | growth [3] | growth [4] | growth [5] | growth [6] | growth [7] | growth [8] | growth [9] | growth [10]
1 | N#CC1=C(N)Oc2c(sc3c(Br)cccc23)C1c1ccccn1 (stereo not given) | 53.3% | 41.2% | 51.1% | 30.9% | 20.4% | 35.3% | -14.1% (active) | 40.1% | 27.2% | 6.4% (active)
2 | CSc1nnc(-c2cc3c([nH]c4ccccc43)c(-c3cccc(O)c3)n2)n1-c1ccc(C)cc1 | 70.9% | 57.6% | 70.3% | 44.9% | 11.4% | 21.3% | -2.1% (active) | 29.4% | 37.8% | 76.5%
3 | CCN(c1cc(-c2ccc(CN3CCC(/C=C/S(=O)(=O)c4ccccc4)CC3)cc2)cc(C(=O)NCc2c(C)cc(C)[nH]c2=O)c1C)C1CCOCC1 | 81.4% | 78.3% | 85.1% | 82.8% | 83.8% | 24.3% | 77.7% | 66.1% | 71.1% | 99.8%
4 | CCN1C(=S)N(CC)C2C1NC(=S)N2/N=C/C=C/c1ccccc1 (stereo not given) | 58.5% | 64.5% | 51.1% | 44.4% | 12.4% | 62.2% | -7.6% (active) | 37.6% | 40.9% | 33.4%
5 | O=C1c2cc3c(cc2-c2c1c1ccc(Cl)cc1c(=O)n2CCCn1ccnc1)OCO3 | -38.2% (active) | 1.03% (active) | 10.5% | 5.44% (active) | 2.4% (active) | -2.88% (active) | -26.1% (active) | 19.6% | -40.9% (active) | 14.5%
6 | C[C@@H]1CC[C@@H]2[C@@H]1[C@H](OC(=O)/C=C/c1ccccc1)[C@]1(c3ccccc3)C[C@@H](NC(=O)CO)[C@@]2(C)O1 | 97.7% | 88.8% | 98.2% | 96.8% | 105% | 65.5% | 82.3% | 95% | 101% | 99.7%
7 | Cc1ccc(/C=C/c2c(C(=O)/C=C/c3ccccc3)c(C)nc3ccccc23)cc1 | 27.5% | 43.6% | 46.8% | -18% (active) | -9.62% (active) | 89.4% | 11.1% | 30.8% | 25.8% | 12.7%
8 | CCN(C(=O)N1CCN(c2cc3c(cc2F)c(=O)c(C(=O)O)cn3C2CC2)CC1)c1nc(-c2ccccc2)cs1 | 6.27% (active) | 20.9% | 13.3% | 36% | 5.27% (active) | -18.4% (active) | -1.7% (active) | 12.4% | 14.3% | 64.1%
9 | COc1nc2ccc(C)cc2cc1/C=[N+](\[O-])c1ccccc1 | 93.8% | 73.6% | 85.1% | 81.7% | 98.9% | 72.5% | 84.6% | 92.4% | 103% | 96%
10 | CCOC(=O)C(=CCC(C)C)C(=O)OCC | 93.1% | 93.4% | 104% | 89% | 106% | 89.3% | 104% | 104% | 95.9% | 116%
11 | Nc1nc(Cl)nc2c1ncn2C1OC(CO)C(O)C1O (stereo not given) | 19.9% and 34.4% | 110% | 93.1% and 101% | 46.6% and 63.7% | 80% and 87.4% | 42.8% | 50.6% and 52.1% | 46.2% and 49.9% | 24.1% and 37.5% | 70%
12 | CC(=O)Nc1c(I)c(NC(C)=O)c(I)c(C(=O)O)c1I | 110% | 97.4% and 113% | 102% and 101% | 112% and 97.9% | 109% and 103% | 94.3% | 102% and 24.5% | 105% | 97.3% and 114% | 115% and 119%
13 | N#Cc1ccccc1-c1ccc(Cn2c(-c3cscn3)nc3c(Cl)cccc32)cc1 | 70.9% | 66.2% | 91.6% | 97.4% | 82.6% | 63.7% | 44.7% | 72.3% | 79.8% | 107%
14 | COc1ccc2c(c1)oc1c(C)c3c(c(C)c12)C(=O)N(Nc1ccccc1)C3=O | 98.5% | 106% | 95.5% | 88.9% | 98.9% | 100% | 95.7% | 112% | 92.8% | 94%
15 | O=C(Nc1ncc(Cc2cccc(C(F)(F)F)c2)s1)c1ccc2c(c1)OCCO2 | 31.2% | 21.3% | 54.1% | 25.2% | 6.46% (active) | 51.3% | 8.7% (active) | 17.2% | 39.9% | -7.82% (active)
16 | O=C(CCl)n1nnnc1Cc1ccccc1 | 102% | 104% | 102% | 90.2% | 108% | 102% | 90.8% | 92.2% | 95% | 111%
17 | N#Cc1ccccc1OCC(=O)Nc1nc2c(s1)COc1ccccc1-2 | 99.3% | 93.2% | 102% | 105% | 107% | 106% | 103% | 98.9% | 102% | 105%
18 | COc1cc(N=Nc2ccc(O)c3ncccc23)c2ncccc2c1 | 50.2% | 64.6% | 55.9% | 42.7% | 17.4% | 32.4% | 15.9% | 8.08% (active) | 24.3% | 52.4%
19 | CCCCCCCCn1ccc2cc(NC(=O)CN3CCN(c4nc(C)cc(N5CCCCC5)n4)CC3)ccc21 | 86% | 86.1% | 101% | 100% | 93.7% | 102% | 76.7% | 83.4% | 88.4% | 84.7%
20 | COc1ccc2nc3cc(Cl)ccc3c(NCCCNCCC(C)O)c2c1 (stereo not given) | -48.8% (active) | -3.4% (active) | -24.8% (active) | -8.19% (active) | -53.5% (active) | -23.7% (active) | -34.3% (active) | -17.6% (active) | -49.5% (active) | -77.7% (active)
21 | CC1=C2[C@@H](CC1)[C@]1(C)O[C@@](C(C)C)(C[C@H]1OC(=O)CO)[C@H]2OC(=O)C1CC1c1ccccc1 (stereo not given in full) | 92.8% | 78.2% | 84.7% | 82.4% | 85.6% | 87.3% | 73.9% | 73.9% | 91.2% | 107%
22 | Cc1ccc(Nc2nc(-c3cc(O)c(C)c(C)c3O)cs2)cc1 | 90.4% | 90.2% | 102% | 99.9% | 104% | 98.2% | 65.8% | 88.1% | 118% | 116%
23 | O=C(N/N=C/c1ccc(O)cc1O)c1cccc(Nc2ccnc(C(F)(F)F)c2)c1 | 27.5% | 40.5% | 22.7% | 14.3% | 22.2% | 44.1% | 41.5% | 55.9% | 5.8% (active) | 43%
24 | O=C1C(c2c[nH]c3ccccc23)=C(c2coc3cc(Br)ccc23)C(=O)N1O | 93.1% | 87.1% | 97.1% | 104% | 97.2% | 92.1% | 89.4% | 98.4% | 94.6% | 117%
25 | Cc1ccc(-c2nc([P+](c3ccccc3)(c3ccccc3)c3ccccc3)c(Nc3ccccc3)o2)cc1 | -6.49% (active) | 20.2% | 4.01% (active) | -16.4% (active) | -45.3% (active) | -14.4% (active) | -33.5% (active) | 4.95% (active) | -24.5% (active) | -62.8% (active)
26 | O=C(c1cccc(Br)c1)N1CCN(c2ccnc3cc(Cl)ccc23)CC1 | 79.7% | 87.3% | 92% | 95.3% | 100% | 78.7% | 45.1% | 73.8% | 71.9% | 93.7%
